From article PMC11006913
Positions count from the first letter of the chain named.

Legend:
Test in all cases: PBM; 200 nM protein, PBS
Conditions in all cases: dsDNA, one strand shown
PAX4 [1] = molecular target: T1, PAX4 (Homo sapiens, UniProt O43316 9-242, R200K)
T1 sequence: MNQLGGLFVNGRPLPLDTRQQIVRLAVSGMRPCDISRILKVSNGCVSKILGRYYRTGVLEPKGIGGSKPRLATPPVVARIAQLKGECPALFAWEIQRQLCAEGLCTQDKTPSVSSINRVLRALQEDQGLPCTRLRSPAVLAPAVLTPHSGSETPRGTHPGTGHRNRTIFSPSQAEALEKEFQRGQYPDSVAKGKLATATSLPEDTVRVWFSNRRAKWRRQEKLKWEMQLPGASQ

PAX4 [2] = molecular target: T2, PAX4 (Homo sapiens, UniProt O43316 9-242)
T2 sequence: T1 sequence with K192R

PAX4 [3] = molecular target: T3, PAX4 (Homo sapiens, UniProt O43316 9-242, F177V)
T3 sequence: T1 sequence with F169V, K192R

PAX4 [4] = molecular target: T4, PAX4 (Homo sapiens, UniProt O43316 9-242, F177Y)
T4 sequence: T1 sequence with F169Y, K192R

PAX4 [5] = molecular target: T5, PAX4 (Homo sapiens, UniProt O43316 9-242, R227W)
T5 sequence: T1 sequence with K192R, R219W

HOXB9 [6] = molecular target: HOXB9 (Homo sapiens, UniProt P17482 171-250, T197M)
HOXB9 [7] = molecular target: HOXB9 (Homo sapiens, UniProt P17482 171-250)
HOXB9 [8] = molecular target: HOXB9 (Homo sapiens, UniProt P17482 171-250, R186Q)
HOXB6 = HOXB6 (Homo sapiens, UniProt P17509 132-218)
VENTX = molecular target: T6, VENTX (Homo sapiens, UniProt O95231 78-163)
T6 sequence: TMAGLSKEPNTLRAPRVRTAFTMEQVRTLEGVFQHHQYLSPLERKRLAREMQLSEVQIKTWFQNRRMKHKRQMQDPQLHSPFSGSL

VAX1 = VAX1 (Homo sapiens, UniProt Q5SQQ9 86-172)
Chain of VAX1 (Q5SQQ9 86-172): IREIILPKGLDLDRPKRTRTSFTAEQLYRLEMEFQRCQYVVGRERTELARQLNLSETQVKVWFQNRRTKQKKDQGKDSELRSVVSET

Chain of HOXB9 (Homo sapiens, UniProt P17482 171-250, R186Q) (P17482 171-250 R186Q): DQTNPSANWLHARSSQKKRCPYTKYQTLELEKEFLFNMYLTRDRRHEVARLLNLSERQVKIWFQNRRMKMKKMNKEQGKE
Chain of HOXB9 (Homo sapiens, UniProt P17482 171-250) (P17482 171-250): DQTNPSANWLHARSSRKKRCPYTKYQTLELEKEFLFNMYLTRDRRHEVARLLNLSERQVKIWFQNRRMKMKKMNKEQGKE
Chain of HOXB6 (P17509 132-218): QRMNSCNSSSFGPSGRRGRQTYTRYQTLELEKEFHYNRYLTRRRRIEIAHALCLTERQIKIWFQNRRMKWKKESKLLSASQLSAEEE
Chain of HOXB9 (Homo sapiens, UniProt P17482 171-250, T197M) (P17482 171-250 T197M): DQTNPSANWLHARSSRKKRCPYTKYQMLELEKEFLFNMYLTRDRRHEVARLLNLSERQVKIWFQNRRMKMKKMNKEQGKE

## CAAATTAA
PAX4 [1]
  binding signal: 11.8 upbm affinity estimate (log intensity, higher = more binding, comparable within an allelic series)
PAX4 [2]
  binding signal: 12.4 upbm affinity estimate (log intensity, higher = more binding, comparable within an allelic series)
PAX4 [3]
  binding signal: 10.5 upbm affinity estimate (log intensity, higher = more binding, comparable within an allelic series)
PAX4 [4]
  binding signal: 11.1 upbm affinity estimate (log intensity, higher = more binding, comparable within an allelic series)
PAX4 [5]
  binding signal: 11 upbm affinity estimate (log intensity, higher = more binding, comparable within an allelic series)

## AATTAAGA
PAX4 [1]
  binding signal: 11.6 upbm affinity estimate (log intensity, higher = more binding, comparable within an allelic series)
PAX4 [2]
  binding signal: 12.2 upbm affinity estimate (log intensity, higher = more binding, comparable within an allelic series)
PAX4 [3]
  binding signal: 10.5 upbm affinity estimate (log intensity, higher = more binding, comparable within an allelic series)
PAX4 [4]
  binding signal: 10.9 upbm affinity estimate (log intensity, higher = more binding, comparable within an allelic series)
PAX4 [5]
  binding signal: 10.8 upbm affinity estimate (log intensity, higher = more binding, comparable within an allelic series)

## CCTTCGAG
HOXB9 [6]
  binding signal: 8.5 upbm affinity estimate (log intensity, higher = more binding, comparable within an allelic series)
HOXB9 [7]
  binding signal: 8.46 upbm affinity estimate (log intensity, higher = more binding, comparable within an allelic series)
HOXB9 [8]
  binding signal: 8.5 upbm affinity estimate (log intensity, higher = more binding, comparable within an allelic series)

## AATTAGTA
PAX4 [1]
  binding signal: 11.7 upbm affinity estimate (log intensity, higher = more binding, comparable within an allelic series)
PAX4 [2]
  binding signal: 12.2 upbm affinity estimate (log intensity, higher = more binding, comparable within an allelic series)
PAX4 [3]
  binding signal: 10.5 upbm affinity estimate (log intensity, higher = more binding, comparable within an allelic series)
PAX4 [4]
  binding signal: 10.9 upbm affinity estimate (log intensity, higher = more binding, comparable within an allelic series)
PAX4 [5]
  binding signal: 11 upbm affinity estimate (log intensity, higher = more binding, comparable within an allelic series)
HOXB6
  binding signal: 11.3 upbm affinity estimate (log intensity, higher = more binding, comparable within an allelic series)

## AATTAGCG
VENTX
  binding signal: 12.3 upbm affinity estimate (log intensity, higher = more binding, comparable within an allelic series)
PAX4 [1]
  binding signal: 11.8 upbm affinity estimate (log intensity, higher = more binding, comparable within an allelic series)
PAX4 [2]
  binding signal: 12.4 upbm affinity estimate (log intensity, higher = more binding, comparable within an allelic series)
PAX4 [3]
  binding signal: 10.4 upbm affinity estimate (log intensity, higher = more binding, comparable within an allelic series)
PAX4 [4]
  binding signal: 11 upbm affinity estimate (log intensity, higher = more binding, comparable within an allelic series)
VAX1
  binding signal: 12.6 upbm affinity estimate (log intensity, higher = more binding, comparable within an allelic series)
PAX4 [5]
  binding signal: 11 upbm affinity estimate (log intensity, higher = more binding, comparable within an allelic series)

## CCAATTAC
HOXB9 [7]
  binding signal: 10.9 upbm affinity estimate (log intensity, higher = more binding, comparable within an allelic series)
HOXB9 [8]
  binding signal: 10.6 upbm affinity estimate (log intensity, higher = more binding, comparable within an allelic series)

## AATTAACG
PAX4 [1]
  binding signal: 11.6 upbm affinity estimate (log intensity, higher = more binding, comparable within an allelic series)
PAX4 [2]
  binding signal: 12.2 upbm affinity estimate (log intensity, higher = more binding, comparable within an allelic series)
PAX4 [3]
  binding signal: 10.6 upbm affinity estimate (log intensity, higher = more binding, comparable within an allelic series)
PAX4 [4]
  binding signal: 11 upbm affinity estimate (log intensity, higher = more binding, comparable within an allelic series)
PAX4 [5]
  binding signal: 10.9 upbm affinity estimate (log intensity, higher = more binding, comparable within an allelic series)

## AATTAGAT
PAX4 [1]
  binding signal: 11.7 upbm affinity estimate (log intensity, higher = more binding, comparable within an allelic series)
PAX4 [2]
  binding signal: 12.2 upbm affinity estimate (log intensity, higher = more binding, comparable within an allelic series)
PAX4 [3]
  binding signal: 10.6 upbm affinity estimate (log intensity, higher = more binding, comparable within an allelic series)
PAX4 [4]
  binding signal: 10.9 upbm affinity estimate (log intensity, higher = more binding, comparable within an allelic series)
PAX4 [5]
  binding signal: 10.9 upbm affinity estimate (log intensity, higher = more binding, comparable within an allelic series)
